# Assay results: PubChem BioAssay (NCATS)
# Several values for one entry are separate records, joined by “and”; a condition that tells them apart may be missing. Identical values can stand only once. Inconclusive results are not listed. A structure can be active in one record and inactive in another. Unmarked numbers belong to inactive results. Activity calls are given as the source filed them. Calls come from the whole dose curve; as a rule, active = well fitted inhibition curve with a large enough effect; inconclusive = small, poorly fitted or top-dose-only effect; inactive = flat fitted curve, though single readings scatter.
# Columns and labels:
# CRL-7250 = normal cell line; assay: Cytotoxic Profiling of Annotated Libraries Using Quantitative High-Throughput Screening (AID 1296008); conditions: Five cell lines viability, CellTiter-Glo ATP luminescence, 48-72 h; max response: stronger effect = lower value; note: potency is the fitted concentration of half-maximal effect; for max response: % is set by controls: 0 for no effect and ±100 for the full control effect
# How it was run: (§1)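 Compounds were pin-transferred onto cells and incubated 48 or 72 hr at 37 degree Celsius, 95% humidity. CellTiter-Glo was added, plates sat 10 min at room temperature, then ATP-coupled luminescence was imaged as the viability read-out.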
# HEK293 = assay: as above; conditions: Five cell lines viability, CellTiter-Glo ATP luminescence, 48-72 h; max response: stronger effect = lower value
# How it was run: as §1
# HaCat [1] = assay: as above; conditions: Five cell lines viability, CellTiter-Glo ATP luminescence, 48-72 h; max response: stronger effect = lower value
# How it was run: as §1
# KB-3-1 = assay: as above; conditions: Five cell lines viability, CellTiter-Glo ATP luminescence, 48-72 h; max response: stronger effect = lower value
# How it was run: as §1
# NIH3T3 = assay: as above; conditions: Five cell lines viability, CellTiter-Glo ATP luminescence, 48-72 h; max response: stronger effect = lower value
# How it was run: as §1
# HACAT [2] = assay: qHTS assay to identify novel small-molecules to repurpose for Merkel cell carcinoma treatment (AID 1296009); conditions: MCC and control cell lines, CellTiter-Glo viability, 72 h; at 44.8 µM (top of the series) unless noted
# How it was run: (§2)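 Luminescence from CellTiter-Glo, read 10 min after addition at room temperature, reported viability following a 72 hr, 37 degree celsius treatment with NPC or MIPE compounds in titration; values normalized to plate controls.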
# HEK293T = assay: as above; conditions: MCC and control cell lines, CellTiter-Glo viability, 72 h; series mostly up to 44.8 µM
# How it was run: as §2
# Note: nearly all actives have a fitted effect of over 60% in size.
smiles,measurement,setting,value
NS(=O)(=O)NCCNc1nonc1C(=Nc1ccc(F)c(Br)c1)NO,max response,CRL-7250,3.38% and -8.95%
same,max response,HEK293,-61.6%
same,outcome,HEK293,inactive
same,max response,HaCat [1],-46.4%
same,outcome,HaCat [1],inactive
same,max response,KB-3-1,4.58% and 8.99%
same,max response,NIH3T3,-8.59% and -38.3%
same,outcome,NIH3T3,inactive
same,outcome,HACAT [2],inactive
same,Potency,HEK293T,inactive
Nc1ccn([C@@H]2C(F)=C(CO)[C@@H](O)[C@H]2O)c(=O)n1,max response,CRL-7250,-25.3%
same,Potency,HEK293,920 nM (active) and 933 nM (active)
same,Potency,HaCat [1],18.4 µM (active)
same,Potency,KB-3-1,9.2 µM (active)
same,Potency,NIH3T3,4.61 µM (active) and 3.71 µM (active)
Cc1nc2c(-c3cnc(N)nc3)nc(N3CCOCC3)nc2n1C(C)C,Potency,CRL-7250,291 nM (active) and 7.4 nM (active)
same,Potency,HEK293,326 nM (active) and 23.4 nM (active)
same,Potency,HaCat [1],2.06 µM (active) and 132 nM (active)
same,Potency,KB-3-1,0.461 µM (active)
same,Potency,NIH3T3,1.16 µM (active) and 234 nM (active)
CC(C)Nc1cc(-c2c[nH]c(C(=O)N[C@H](CO)c3cccc(Cl)c3)c2)c(Cl)cn1,max response,CRL-7250,-4.72%
same,Potency,HEK293,26.3 µM (active)
same,max response,HEK293,-74.1%
same,Potency,HaCat [1],2.59 µM (active) and 14.8 µM (active)
same,max response,KB-3-1,-26.9%
Cc1onc(-c2ccccc2)c1C(=O)N[C@@H]1C(=O)N2[C@@H]1SC(C)(C)[C@@H]2C(=O)O,max response,CRL-7250,4.38%
same,outcome,CRL-7250,inactive
same,max response,HEK293,3.77% and -1.97%
same,max response,HaCat [1],-3.02% and -31.5%
same,outcome,KB-3-1,inactive
same,outcome,NIH3T3,inactive
N#Cc1ccnc(N2C(=O)CC[C@H]2C(=O)N(c2cncc(F)c2)[C@H](C(=O)NC2CC(F)(F)C2)c2ccccc2Cl)c1,max response,CRL-7250,-10.6%
same,Potency,HEK293,3.31 µM (active)
same,max response,HEK293,-9.11%
same,Potency,HaCat [1],23.4 µM (active)
same,max response,HaCat [1],-27%
same,max response,KB-3-1,1.75%
same,max response,NIH3T3,-4.58%
CO/N=C(/C(=O)N[C@@H]1C(=O)N2C(C(=O)O)=C(CSC(=O)c3ccco3)CS[C@H]12)c1csc(N)n1,max response,CRL-7250,-7.13% and 1.26%
same,max response,HEK293,3.45% and -9.59%
same,max response,HaCat [1],4.84%
same,outcome,HaCat [1],inactive; activator
same,max response,KB-3-1,-14.5%
same,outcome,KB-3-1,inactive
same,max response,NIH3T3,0.301% and -3.25%
same,outcome,HACAT [2],inactive; activator
COc1ncc(-c2ccc3c(Nc4cc(Oc5cc(F)cc(F)c5)cc(C(=O)O)c4)c(S(=O)(=O)NC4CC4)cnc3c2)c(OC)n1,max response,CRL-7250,-7.5% and -5.78%
same,max response,HEK293,0.563% and -20.6%
same,max response,HaCat [1],-12% and 2.17%
same,outcome,KB-3-1,inactive
same,max response,NIH3T3,3.25% and -1.23%
Cc1cc(Nc2ncc(Cl)c(Nc3ccccc3S(=O)(=O)C(C)C)n2)c(OC(C)C)cc1C1CCNCC1,max response,CRL-7250,-10.6%
same,Potency,HEK293,8.2 µM (active) and 4.17 µM (active)
same,outcome,HaCat [1],inactive
same,Potency,KB-3-1,18.4 µM (active)
same,Potency,NIH3T3,23.4 µM (active)
same,outcome,NIH3T3,inactive
same,outcome,HACAT [2],inactive
O=C(NC[C@H](O)CN1CCc2ccccc2C1)c1cc(NC2COC2)ncn1,max response,CRL-7250,-6.51% and -13.6%
same,max response,HEK293,-6.86%
same,max response,HaCat [1],-0.448%
same,outcome,KB-3-1,inactive
same,max response,NIH3T3,-2.53%
same,outcome,NIH3T3,inactive
Cc1ccc(C(=O)Nc2ccc(Oc3cc4cnn(C)c4cc3-c3cn[nH]c3)c(F)c2)c(=O)n1-c1ccc(F)cc1,Potency,CRL-7250,4.67 µM (active)
same,Potency,HEK293,5.8 µM (active) and 3.31 µM (active)
same,Potency,HaCat [1],16.6 µM (active)
same,Potency,KB-3-1,5.17 µM (active)
same,Potency,NIH3T3,4.11 µM (active)
CCC(=O)NS(=O)(=O)c1ccc(-c2c(-c3ccccc3)noc2C)cc1,outcome,CRL-7250,inactive
same,outcome,HEK293,inactive
same,max response,HaCat [1],-10.3%
same,max response,KB-3-1,-21.2%
same,outcome,KB-3-1,inactive
same,outcome,NIH3T3,inactive
same,Potency,HEK293T,inactive
O=C(O)C[C@H](O)C[C@H](O)/C=C/c1c(C2CC2)nc2ccccc2c1-c1ccc(F)cc1,Potency,CRL-7250,0.731 µM (active)
same,Potency,HEK293,5.8 µM (active)
same,Potency,HaCat [1],7.31 µM (active)
same,Potency,KB-3-1,4.61 µM (active)
same,Potency,NIH3T3,14.6 µM (active)
CCn1c2ccccc2c2cc(CNC)ccc21,max response,CRL-7250,-18% and 2.31%
same,Potency,HEK293,18.4 µM (active)
same,outcome,HaCat [1],inactive
same,max response,KB-3-1,-23.4%
same,outcome,KB-3-1,inactive
same,max response,NIH3T3,-5.49%
same,outcome,NIH3T3,inactive
same,outcome,HACAT [2],inactive
CNC(=O)c1ccc(Nc2ncc(C(F)(F)F)c(NCc3nccnc3N(C)S(C)(=O)=O)n2)cc1,Potency,CRL-7250,4.17 µM (active)
same,Potency,HEK293,5.17 µM (active)
same,Potency,HaCat [1],7.31 µM (active) and 2.95 µM (active)
same,Potency,KB-3-1,11.6 µM (active)
same,Potency,NIH3T3,14.6 µM (active) and 3.71 µM (active)
C[C@]12C=CC(=O)C=C1CC[C@@H]1[C@@H]2[C@@H](O)C[C@@]2(C)[C@H]1CC[C@]2(O)C(=O)COC(=O)CCC(=O)O,max response,CRL-7250,2.71%
same,max response,HEK293,-0.357%
same,outcome,HaCat [1],inactive
same,max response,KB-3-1,2.8%
same,outcome,KB-3-1,inactive
same,outcome,NIH3T3,inactive
same,outcome,HACAT [2],inactive
